From PubChem
Rows were chosen to be rich in hits. Some 1.6% of all compounds tested hit in one or more screens of this group.
A1 inh: caspase 3/7 activation in MEF A1-2A-BIM cells, primary screen, A1 inhibitor project, cell-based, luminescence, HTS | AID 2462, 2010 | caspase activation, % (concentration not given with the values) | 0.066% of 330,000 active | Caspase-Glo 3/7 luminescence, 3 h; percent of clofoctol response, vehicle zero;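 active means over half of replicate activation scores above 10%, or exactly half above 10 with the replicate mean above 10; inconclusive means replicate mean below 10 yet half the replicates above 10; inactive means over half of replicates below 10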
Beta2AR agonist: beta2AR agonists driving receptor internalization, primary screen, cell-based, FAP fluorogen, flow cytometry; Am2.2-beta2AR cells; response, % (no concentration beside the values); 0.43% of 340,000 active; AID 504454, 2011;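 active means response above a set limit, near 3 SD of response in nonfluorescent compounds, cut at about 42% in these data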
dFosB act-1: activators of delta FosB homodimer, primary screen, biochemical, fluorescence polarization, TAMRA-CDK5 oligo, single point. Protein FosB (Mus musculus), P13346. purified delta FosB; percent of positive-control signal above neutral wells. activation, % at 25 µM. 0.99% of 340,000 active. AID 493131, 2011;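 active means mean activation above about 17%, with every replicate also reaching it, limit read from the data, passing the limit was not always enough; inconclusive means only one of the two conditions met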
Target sequence (P13346 whole entry, looked up): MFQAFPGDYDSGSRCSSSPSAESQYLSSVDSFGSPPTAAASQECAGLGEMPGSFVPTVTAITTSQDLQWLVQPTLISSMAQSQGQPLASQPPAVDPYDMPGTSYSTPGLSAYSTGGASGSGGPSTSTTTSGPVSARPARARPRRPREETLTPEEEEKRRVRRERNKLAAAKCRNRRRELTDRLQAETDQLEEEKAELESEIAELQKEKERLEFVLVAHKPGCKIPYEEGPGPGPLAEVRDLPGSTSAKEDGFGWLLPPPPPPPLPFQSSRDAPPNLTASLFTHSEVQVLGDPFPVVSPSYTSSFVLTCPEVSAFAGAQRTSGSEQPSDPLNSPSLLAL
DYRK1A inh: rat Dyrk1A kinase inhibitors, primary screen, biochemical, single point, plate reader. ADP-Glo luminescence, NFATc1 peptide. inhibition, % at 12.5 µM. 0.43% of 310,000 active; in the data active means inhibition above about 50%;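 further: plate controls were vehicle with enzyme for no effect and no enzyme for full effect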
dFosB act-2: activators of mouse delta FosB DNA binding, confirmation, biochemical, fluorescence polarization, TAMRA-CDK5 oligo, cherry-picked samples | 2,400 tested, under 10 active | purified delta FosB; normalised: neutral wells 0, positive control 100 | activation, % at 24.9 µM | shares compounds with dFosB act-1;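 active means highest replicate activation at or above 34% and every replicate reaching that threshold; inconclusive means meets only one of the two criteria; inactive means meets neither criterion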;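 further: higher polarization means more probe DNA bound by delta FosB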
* hit, by the source's call; ? = inconclusive; . = not tested or not shown.

SMILES	A1 inh	Beta2AR agonist	dFosB act-1	DYRK1A inh	dFosB act-2
CC(=O)CSc1nc(N)c(C#N)c(-c2cccs2)c1C#N	1	7	-6	2	.
Cc1nc(C)c(C(=O)Nc2cccc(F)c2)s1	-1	-6	3	16	.
CN(C)CCN(C(=O)/C=C/c1cccs1)c1nc2c(F)cc(F)cc2s1	17*	-10	53*	-7	4
CN1/C(=C\C(=O)COC(=O)CNC(=O)c2ccc3ccccc3c2)C(C)(C)c2ccccc21	0	-14	34*	-2	1
O=C(Cn1cnc2sc(-c3ccccc3)cc2c1=O)NCc1ccccc1	.	-16	32*	-6	5
CCOC(=O)c1sc(NC(=O)CN2C(=O)c3cccc4cccc(c34)C2=O)nc1C	0	16	47*	-3	-6
Cc1ccc(C)c2c1[nH]c1ccc([N+](=O)[O-])cc12	-1	-3	21*	29	0
CCOc1ccc(NC(=O)CN(C)C(=O)CCCn2c(=O)oc3ccccc32)cc1OCC	0	4	-5	-3	.
Cc1ccc(C(=O)CCC(=O)OC(C)C(=O)NC2CCCCC2C)cc1 (stereo not drawn)	0	2	-5	13	.
O=C(N/N=C/c1ccncc1)c1ccc(NC(=O)c2ccc(Cl)cc2)cc1	-1	-6	65*	-3	-1
COc1cc(C(=O)OCC(=O)NCc2ccccc2)cc(NC(=O)c2ccco2)c1OC	0	4	26*	7	2
O=C1CN(C(=O)COC(=O)c2cccs2)c2ccccc2N1	.	-5	0	5	.
CCOc1ccc(-n2c(SCC(=O)Nc3ccccc3CC)nc3n[nH]c(C)c3c2=N)cc1	0	.	.	.	.
COc1ccc(C)cc1NC(=O)CCC(=O)Nc1nnc(C2CCCCC2)s1	-1	-10	40*	-3	-8
O=C(CSc1nc(-c2cccs2)cc(C(F)(F)F)n1)NCc1ccccc1	0	-17	22*	3	5
O=C(COC(=O)c1cc(=O)[nH]c2ccccc12)NCc1ccccc1	1	5	-1	1	.
COc1ccc(NC(=O)NNC(=O)COc2ccc(Cl)cc2C)cc1OC	1	3	45*	-3	4
CS(=O)(=O)c1ccc2nc(NC(=O)Nc3ccccc3F)sc2c1	-8	4	20*	-2	0
Cc1ccc(S(=O)(=O)N2CCCCC2)cc1NC(=O)c1c(-c2ccccc2)noc1C	0	-14	18*	.	5
O=C(CSc1nnc(NC(=O)c2ccco2)s1)NC1CCCCC1	1	-8	22*	-2	7
Cc1ccc(S(=O)(=O)N2CCOCC2)cc1NC(=O)COc1cccc(Oc2ccccc2)c1	2	-15	-9	0	.
COC(=O)c1c(NC(=O)COC(=O)C2CCC2)sc(C)c1C	-1	0	-6	22	.
CN1/C(=C\C=N\NC(=O)c2ccccc2Br)C(C)(C)c2ccccc21	0	7	8	.	.
COc1cc(CN(C)Cc2cc(=O)oc3cc(C)c(Cl)cc23)ccc1OC(F)F	1	-3	-11	-6	.
O=c1c(Br)ccc(Br)cc1Br	.	70*	-17	-1	.
SMILES	A1 inh	Beta2AR agonist	dFosB act-1	DYRK1A inh	dFosB act-2
CC(CNC(=O)c1ccc(C#N)cc1)NC(=O)c1ccc(C#N)cc1 (stereo not drawn)	2	0	3	1	.
Oc1cccc(Nc2nc(O)c(/C=C3\C=Nc4ccccc43)s2)c1	-1	-130	53*	23	.
COc1ccc(-n2nnc3c(=O)n(CC(=O)Nc4ccc5c(c4)OCCO5)cnc32)cc1OC	0	9	49*	-4	1
CC1(C)Cc2c(sc(NC(=O)COc3ccc(Cl)cc3)c2C(N)=O)C(C)(C)N1	0	7	80*	-3	2
CN(Cc1cn[nH]c1-c1ccc2c(c1)OCO2)C1CCOCC1	0	8	-2	-3	.
Cc1ccc(NCC(=O)Nc2cccc(S(=O)(=O)N(C)C)c2)cc1S(=O)(=O)N1CCCCCC1	-1	5	-7	.	.
COc1ccc(OC)c(N(CC(=O)NC2CCCCCC2)S(=O)(=O)c2ccc(C)cc2)c1	1	0	-8	-1	.
CCn1nc(NC(=O)c2ccccn2)c2cc3cc(C)ccc3nc21	0	2	21*	-11	-4
CC(C)(C)NNC(=S)Nc1cccc(C(F)(F)F)c1	0	-7	-2	-8	.
COc1cc(OC)c(/C=N/NC(=O)c2ccncc2)cc1Br	1	-4	4	-1	.
O=C(Nc1ccc(Cl)cc1Cl)NC1CCN(S(=O)(=O)c2ccc(F)cc2)CC1	0	17	55*	-3	1
CNC(=O)COC(=O)c1cc(NC(=O)c2ccco2)c(OC)c(OC)c1	1	-1	6	-7	.
CCN(CC)CCNc1ncnc2c1sc1nc(N3CCOCC3)c3c(c12)CCCC3	-1	25	31*	.	-6
O=C(CCN1C(=O)c2cccc3cccc(c23)C1=O)Nc1ccccc1	0	1	27*	0	0
COc1ccc(C(CNC(=O)c2oc3ccc(Cl)cc3c2C)N2CCCCC2)cc1 (stereo not drawn)	0	-8	23*	1	6
CCOc1ccc(CCN2C(=S)N([C@@H](CC(C)C)CN3CCCC3CN3C(=S)NC[C@@H]3CC(C)C)C[C@@H]2Cc2ccc(O)cc2)cc1 (stereo partly drawn)	.	12	37*	.	3
CC(C)(C)C1CCC(=NNc2nc3ccccc3[nH]2)CC1 (stereo not drawn)	1	11	-5	8	.
COc1ccc(-c2noc(CSc3nc(N)c(-c4ccccc4)c(=O)[nH]3)n2)cc1	0	-2	62*	5	-1
O=C(NC1=NCCS1)c1cc(-c2cccc(Br)c2)nc2ccccc12	1	-5	31*	-4	1
CCOC(=O)C1CCCN(S(=O)(=O)Cc2ccc(Cl)cc2)C1 (stereo not drawn)	0	-3	-10	-2	.
O=C(NCCOc1ccccc1F)C1CC(=O)N(c2ccc3c(c2)OCCO3)C1 (stereo not drawn)	0	-1	-4	-5	.
COc1ccc(N2C(=O)CC(NNC(=O)c3ccc(Br)s3)C2=O)cc1 (stereo not drawn)	-1	11	45*	7	-2
CCc1nc2ccc(Cc3ccc4nc(CC)[nH]c4c3)cc2[nH]1	-2	-5	2	3	.
O=C(Cc1cccc(NC(=O)C2CCN(C(=O)C3CC3)CC2)c1)Nc1cccc(C(=O)N2CCCCC2)c1	.	-3	-12	-4	.
